Compound activity from PubChem BioAssay.
Shown are actives, neighbours in structure and some others; about 4% of the full set was active somewhere.
RecA splice inh: Mtb RecA intein splicing inhibitors, primary screen, biochemical, fluorescence, HTS. Protein RecA (Mycobacterium tuberculosis (strain ATCC 25618 / H37Rv)), P9WHJ3. cell-free RecA intein splicing. inhibition, % (test concentration not listed). hit rate 0.75% among 290,000. AID 2221, 2009; in the data active = inhibition above about 30%; inconclusive = no clear call, values can overlap the other calls;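 note: 0% = vehicle wells and 100% = reference inhibitor control wells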
Mtb FBA inh: Mtb FBA enzyme inhibitors, primary screen, biochemical, fluorescence, strain H37Rv. inhibition, % at 1 µM. AID 588726, 2011. hit rate 2.3% among 360,000. Fructose-bisphosphate aldolase (Mycobacterium tuberculosis (strain ATCC 25618 / H37Rv)), …. purified M. tuberculosis FBA, fluorescence read-out;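 note: 0% = vehicle and 100% = reference inhibitor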
UGM FP inh: M. tuberculosis UGM enzyme inhibitors, primary screen, biochemical, fluorescence polarization, single point. UDP-galactopyranose mutase (Mycobacterium tuberculosis (strain ATCC 25618 / H37Rv)), …. purified UGM, fluorescence polarization probe displacement. inhibition, % at 10 µM. hit rate 0.06% among 320,000. AID 504406, 2011; in the data active = inhibition above about 10%, passing the limit was not always enough; inconclusive = no clear call, values can overlap the other calls
Target sequence (P9WIQ1 whole entry, looked up): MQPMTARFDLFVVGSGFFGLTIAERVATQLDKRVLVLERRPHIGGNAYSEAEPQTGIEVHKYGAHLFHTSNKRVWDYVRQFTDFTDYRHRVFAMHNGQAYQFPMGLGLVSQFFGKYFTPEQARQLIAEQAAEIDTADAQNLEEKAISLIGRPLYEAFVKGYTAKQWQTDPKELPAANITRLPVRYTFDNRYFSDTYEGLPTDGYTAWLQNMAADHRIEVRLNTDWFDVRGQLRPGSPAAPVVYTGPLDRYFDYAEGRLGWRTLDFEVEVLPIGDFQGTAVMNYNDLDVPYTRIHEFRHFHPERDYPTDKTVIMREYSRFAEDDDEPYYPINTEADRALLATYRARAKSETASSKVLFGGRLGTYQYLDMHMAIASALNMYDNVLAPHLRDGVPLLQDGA
Mtb bLac sens: beta-lactam sensitization of Mtb H37Rv, H37Rv; M. tuberculosis H37Rv growth with meropenem, percent inhibition; inhibition, % at 25 µM; hit rate 0.27% among 330,000; call rule not given here;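 note: growth measured after seven days incubation then overnight dye step; 0% = bacteria only wells and 100% = bacteria with antibiotic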
GDH-TPI counter-1: GDH-TPI coupling enzyme inhibitors, primary screen, artefact control for M. tuberculosis FBA inhibitor project, biochemical, absorbance, full deck. GDH-TPI coupled enzyme counterscreen, NADH absorbance. inhibition, % at 4.8 µM. hit rate 1.2% among 360,000. AID 588335, 2011; in the data active = inhibition above about 30%;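 note: 0% = DMSO wells and 100% = wells lacking the enzyme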
Rv3671c protease: Rv3671c serine protease inhibitors, primary screen, biochemical, fluorescence polarization, M. tuberculosis H37Rv | P9WHR9 | inhibition, % at 5.96 µM | hit rate 0.048% among 320,000 | AID 2606, 2010; in the data active = inhibition above about 38%;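 note: extracellular domain of Rv3671c used as enzyme; 0% = enzyme with DMSO and 100% = no enzyme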
Mtb FBA inh conf: M. tuberculosis aldolase blockers, biochemical, fluorescence, strain H37Rv, confirmation | hit rate 78% among 5,600 | inhibition, % at 1 µM | shares compounds with Mtb FBA inh | purified M. tuberculosis FBA, fluorescence read-out | AID 651616, 2012;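 note: 0% = vehicle wells and 100% = reference inhibitor wells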
GDH-TPI counter-2: GDH-TPI coupling enzyme inhibitors, artefact control for M. tuberculosis FBA inhibitor project, biochemical, fluorescence, high throughput; hit rate 81% among 5,600; inhibition, % at 1 µM; GDH-TPI coupled enzyme counterscreen; shares compounds with Mtb FBA inh; AID 652141, 2013; in the data active = inhibition above about 10%
* = called active by the depositor; i = inactive; ? = inconclusive; . = not tested or not shown; + = active, no number. Cut-off read from the data, not from the text of the source, unless noted: active = inhibition above about 27%; inactive = the rest.

SMILES	RecA splice inh	Mtb FBA inh	UGM FP inh	Mtb bLac sens	GDH-TPI counter-1	Rv3671c protease	Mtb FBA inh conf	GDH-TPI counter-2
Cc1oc2cc3oc(=O)c(CC(=O)NCCC(=O)O)c(C)c3cc2c1C	-1.5	8.1	.	.	18.0	.	.	.
Cc1ccc2nc(-c3ccc(NC(=O)CN(c4ccccc4C)S(C)(=O)=O)cc3)sc2c1	0.1	89.5*	-1.2	-9.6	11.5	-0.8	+	+
c1ccc2c(c1)Oc1cccc3cccc-2c13	4.6	28.5*	0.5	1.5	13.1	8.3	85.9*	80.8*
CCC(C)C(=O)C(=O)N1CCC(n2nccc2NC(=O)CCOc2ccccc2)CC1 (configuration not stated)	.	-5.5	.	.	8.8	.	.	.
COC(=O)c1ccc(NC(=O)C2CC3CCC2C3)cc1 (configuration not stated)	8.6	-1.9	-1.5	44.1	2.2	-7.7	.	.
CCN(CC)CCNc1cc(C)c(C#N)c2nc3ccccc3n12	-193.1	86.0*	2.3	-2.9	12.7	-11.9	23.6	16.5*
CCCCc1cc(=O)oc2cc(OC(C)C(=O)NCCN3CCOCC3)c(Cl)cc12 (configuration not stated)	-0.5	8.5	-0.9	6.2	19.7	-2.7	.	.
O=C(c1cc(S(=O)(=O)N2CCOCC2)ccc1Cl)N1CCc2ccccc2C1	0.2	0.0	3.7	-0.8	1.0	-0.2	.	.
CN1CCN(C(=O)c2ccc(-n3cccc3)cc2)CC1	-0.1	1.4	2.4	1.1	-5.8	-0.6	.	.
CC(=O)Oc1c(-c2ccc(Br)o2)oc2ccccc2c1=O	-62.4	78.7*	-2.9	95.7	30.0	-1.5	46.9*	40.9*
CCCC1=C(C(=O)OCC)C(c2ccco2)C(C#N)=C(N)O1 (configuration not stated)	-3.0	57.5*	2.2	-9.8	6.3	5.3	98.5*	67.8*
CCOc1ccc(-c2cc(C(=O)NCCCn3ccnc3)c3ccccc3n2)cc1	2.5	32.7*	0.6	88.9	-0.6	-4.0	43.4*	33.2*
COc1ccc2c(c1)/C(=N/N1C(=O)c3ccccc3C1=O)C(=O)N2	0.8	.	4.3	0.5	.	-12.0	.	.
CCNC(=O)C1(C)CCCN(Cc2cc3ccccc3o2)C1 (configuration not stated)	.	-0.7	.	.	-11.9	.	.	.
Cc1ccccc1NC(=O)Nc1nc(C2CCC(=O)N2)cs1 (configuration not stated)	.	1.8	.	.	12.9	.	.	.
COCCNC(=O)c1c(N)n(Cc2ccco2)c2nc3ccccc3nc12	i	83.1*	0.8	13.1	17.9	-2.8	76.1*	67.0*
COc1ccc(C(=O)NCCCN2CCOCC2)cc1	1.5	2.5	2.3	-6.5	6.8	5.3	.	.
CC(=O)Nc1ccc(-c2cc(C(=O)O)c3ccccc3n2)cc1	.	56.0*	5.0	-3.6	13.0	2.3	+	195.2*
Cc1ccc(CN2CCSc3ccc(C(=O)NCc4cccnc4)cc32)cc1	0.6	69.2*	-3.2	1.1	-0.8	5.7	26.0	23.0*
Cc1cccn2c(=O)c3cc(C(=O)N4CCCCC4)sc3nc12	-11.1	63.9*	-0.9	4.6	31.3*	-2.9	122.0*	83.3*
Cc1cncc(NCc2ccc3c(c2)OCO3)n1	.	2.8	.	.	18.8	.	.	.
Cc1cccc(-c2cc3nc4c(c(N5CCCC(O)C5)n3n2)CCC4)c1 (configuration not stated)	-0.4	11.6	1.7	8.1	15.1	1.6	.	.
CN(C)S(=O)(=O)c1cc(NC(=O)COC(=O)CC2Sc3ccccc3NC2=O)ccc1Cl (configuration not stated)	.	2.7	6.2	-1.0	9.4	-19.2	.	.
O=C(N=Nc1c(O)[nH]c2ccc(F)cc12)c1ccc(NS(=O)(=O)c2cccs2)cc1	.	1.0	2.9	1.0	10.8	2.0	.	.
CSCCC1NC(=O)N(C(C)C(=O)Nc2cc(Cl)cc(Cl)c2)C1=O (configuration not stated)	-1.7	3.8	1.1	-10.0	-1.9	-8.6	.	.
SMILES	RecA splice inh	Mtb FBA inh	UGM FP inh	Mtb bLac sens	GDH-TPI counter-1	Rv3671c protease	Mtb FBA inh conf	GDH-TPI counter-2
CCOc1ccc(-c2nc(C#N)c(N3CCN(CC)CC3)o2)cc1	2.0	59.2*	2.7	-2.8	28.2	0.0	44.0*	49.0*
C[C@@H]1CN([C@@H](C)CO)C(=O)CCCn2nncc2CO[C@H]1CN(C)C(=O)c1ccc(N2CCN(C)CC2)cc1	.	-0.4	.	.	14.4	.	.	.
COc1ccc2c(O)c(-c3c(C)cc(C)cc3C)c(=O)[nH]c2c1	2.0	46.4*	2.0	49.7	17.1	-4.2	-6.1	-6.7
CCCCn1c(N)c(N(CC(C)C)C(=O)CCNC(=O)c2ccc(Br)cc2)c(=O)[nH]c1=O	.	-1.1	1.2	2.1	0.0	2.4	.	.
Cc1cccn2c(=O)c3cc(S(=O)(=O)c4ccccc4)c(=N)n(Cc4ccc(F)cc4)c3nc12	-0.4	2.7	1.3	1.1	5.6	-5.3	.	.
CSCC[C@H](NC(=O)OC(C)(C)C)C(=O)N/N=C/c1cccc2cccnc12	0.1	0.0	2.7	7.1	15.5	3.5	.	.
O=C(Cc1c(F)cccc1Cl)OCN1C(=O)c2ccccc2C1=O	-1.1	-4.4	-1.3	-5.5	-0.7	2.1	.	.
Cc1cc(S(=O)(=O)N2CCOCC2)ccc1OCC(=O)NCc1ccccn1	0.9	1.5	-3.3	-8.6	-5.4	7.3	.	.
CCCCn1nc2cc(C(=O)NCc3cc(C(F)(F)F)cc(C(F)(F)F)c3)ccc2c1OCC	-2.2	18.0	-2.0	0.7	12.1	-7.0	.	.
CCOc1ccc(NC(=O)CN(C)C(=O)c2cc(-c3ccco3)nc3ccccc23)cc1OCC	.	61.7*	.	.	14.9	.	+	+
COc1ccccc1C=NN=C1c2ccccc2-c2ccccc21	.	2.0	.	.	-6.0	.	.	.
O=C(O)c1sc2cc(C(F)(F)F)cnc2c1-c1cccs1	-7.0	30.4*	0.5	12.1	8.8	11.6	+	+
CCOC(=O)C1=C(COC(=O)/C=C/c2cccc([N+](=O)[O-])c2)NC(=O)NC1C (configuration not stated)	-0.4	-0.3	2.1	-10.6	4.3	-1.3	.	.
CCCCCCSc1ccc(-c2nc3ccccn3c2NCCCC)cc1	-10.7	44.9*	-1.0	99.6	8.1	14.5	+	+
